Assay outcomes: PubChem BioAssay, several laboratories
697 NFkB inh – inhibitors of PMA/ionomycin-induced NF-kB reporter, 697 cells, primary screen, B-cell NF-kB inhibitor project, cell-based, luminescence, uHTS; 697 B-cell NF-kB luciferase reporter, 16 h; inhibition, % at 4 µM; 330,000 compounds, 0.33% hits; in the data active = inhibition above about 35%
F508del corr – F508del CFTR correction, initial screen, CFBE line, single point | CFBE cells, YFP halide quenching; stimulated with forskolin plus potentiator P3; % fluorescence drop versus neutral controls | activity (quench increase), % at 7.58 µM | 350,000 compounds, 0.36% hits | AID 720511, 2013;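 active = mean added fluorescence quench of at least 8% versus neutral control, with both replicates also reaching 8%; inconclusive = only one of the mean or replicate conditions met; inactive = mean below 8% and not both replicates reaching 8%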;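 also: cells transiently co-express mutant CFTR-F508del with the halide-sensitive YFP; corrector assay measuring rescue of mutant channel to the surface after 24 h compound exposure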
HIF activator – HIF pathway transcriptional activators, primary screen, cell-based, U2OS HRE-luciferase, luminescence. U2OS HRE-luciferase reporter; normalized: DMSO 0%, desferrioxamine 100%. activation, % at 7.5 µM (by protocol). 300,000 compounds, 0.32% hits. AID 1910, 2009;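 active = mean activation of at least 10% of the iron chelator positive control signal, with at least half of replicates also reaching 10%; inconclusive = mean and replicate majority disagree about reaching 10%; inactive = mean and most replicates under 10%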
Jurkat NFkB inh – inhibitors of induced NF-kB luciferase reporter, primary screen, TCR NF-kB activation inhibitor project, cell-based, luminescence, uHTS; Jurkat, PMA/ionomycin-induced NF-kB luciferase reporter; 330,000 compounds, 0.53% hits; inhibition, % at 4 µM; in the data active = inhibition above about 50%
Numbers stand for hits; . = inactive; ? = inconclusive; / = no result given; ! = a repeat was not active. A selection: hits, their analogues and other compounds. The true share with any hit is near 0.93%.

SMILES	697 NFkB inh	F508del corr	HIF activator	Jurkat NFkB inh
NC(=O)c1sc2nc(-c3ccccc3)c3c(c2c1N)CCCC3	.	.	.	.
CC(C)NC(=O)NCC[C@@H]1CC[C@H](NS(=O)(=O)c2ccc(-c3ccccc3)cc2)[C@@H](CO)O1	/	.	/	/
COc1ccc(O)c(/C=N/NC(=S)Nc2cccc(S(=O)(=O)N(C)C)c2)c1	/	/	42	/
CCCCCCC1CCC(c2nc(-c3ccncc3)no2)CC1 (stereo not drawn)	.	/	35	.
O=C1OCC2=C1C(c1ccc3c(c1)OCO3)c1cc3c(cc1O2)OCO3 (stereo not drawn)	/	9.8	/	/
C[C@@H]1CN([C@H](C)CO)S(=O)(=O)c2ccc(-c3ccccc3)cc2O[C@H]1CN(C)C(=O)c1ccccc1F	/	.	/	/
O=C(CN(Cc1ccco1)Cc1ccco1)Nc1cc(S(=O)(=O)N2CCCCC2)ccc1Cl	.	9.4	/	.
COc1ccc(N2CC(C(=O)Nc3ccc(S(=O)(=O)N4CCCC4)cc3)CC2=O)cc1 (stereo not drawn)	.	.	.	.
C[C@H](CO)N1C[C@H](C)[C@@H](CN(C)Cc2ccccc2)Oc2ccc(NC(=O)Nc3cccc4ccccc34)cc2CC1=O	/	.	/	/
CCOCCCNc1nc2c(C)cccn2c(=O)c1/C=C1\SC(=S)N(CC(C)C)C1=O	.	/	.	.
COc1ccc(-c2oc3ccc(N4CCOCC4)cc3c2C#CCO)cc1	.	.	.	.
COC(CN(C(=O)CCl)C(C(=O)NC1CCCCC1)c1ccc(Cl)cc1)OC (stereo not drawn)	.	/	63.0	.
CCN(CC)CCCNc1nc2ccccc2c2nc(-c3ccncc3)nn12	.	15.0	.	.
C[C@]12C=CC(=O)C=C1CC[C@@H]1C2[C@@H](O)C[C@@]2(C)C1CC[C@]2(O)C(=O)COC(=O)CCC(=O)O (stereo partly drawn)	.	8.2	.	.
C[C@@H]1CN([C@@H](C)CO)C(=O)Cc2cc(NC(=O)Nc3cccc4ccccc34)ccc2O[C@@H]1CN(C)Cc1ccc(Cl)c(Cl)c1	/	9.9	/	/
Cc1c(C(=O)N2CCN(c3ccccc3)CC2)oc2c(F)cccc12	.	.	.	.
O=Cc1ccc(-c2ccccc2C(=O)O)o1	.	.	.	.
Cc1ccc(NC(=O)c2ccc(Cl)c(S(=O)(=O)Nc3c(C)n(C)n(-c4ccccc4)c3=O)c2)cc1Cl	.	12	/	.
O=C(Cn1ncc2c3ccccc3n(Cc3ccccc3F)c2c1=O)NCCN1CCOCC1	.	.	32	.
C[C@@H]1CN([C@@H](C)CO)S(=O)(=O)c2ccc(C#Cc3ccc(F)cc3)cc2O[C@@H]1CN(C)C(=O)NC1CCCCC1	/	.	/	/
COc1ccc(C2NC(=S)NC3=C2CCCC3=C2SCCS2)cc1 (stereo not drawn)	.	11	235	.
C[C@@H]1CN([C@H](C)CO)C(=O)c2cccc(NC(=O)Nc3ccccc3)c2O[C@H]1CN(C)C(=O)Nc1ccccc1	/	.	/	/
O=C(O)c1ccccc1-c1c2cc(I)c(=O)c(I)c-2oc2c(I)c(O)c(I)cc12	.	8.7!	/	.
C[C@@H]1CCCCO[C@@H](CN(C)Cc2ccc(C(=O)O)cc2)[C@H](C)CN([C@@H](C)CO)C(=O)c2cc(NS(=O)(=O)c3cn(C)cn3)ccc2O1	/	.	/	/
COc1ccc(-c2cc3cc(OC)c(OC)cc3cn2)cc1	.	.	/	.
SMILES	697 NFkB inh	F508del corr	HIF activator	Jurkat NFkB inh
NC(N)=NN=C(c1ccc(F)cc1)c1ccc(C(F)(F)F)cc1	/	13	/	/
CCN(CC)c1ccc2c(Cl)c(Br)c(=O)oc2c1	.	/	14	.
COc1ccc(N2C(=NC(=O)CCC3CCCC3)SC3CS(=O)(=O)CC32)cc1 (stereo not drawn)	.	.	71	.
COCCNc1nnc(SC(C)C(=O)Nc2c(C)n(C)n(-c3ccccc3)c2=O)s1 (stereo not drawn)	.	.	.	.
O=C(N/N=C/c1c(O)ccc2ccccc12)C(=O)N1CCCC1	/	12.9	/	/
CC(=O)c1ccc(C(=O)N2CCCC(Nc3ccc(C(C)C)cc3)C2)s1 (stereo not drawn)	.	.	13	.
CCN1[C@H](C(=O)NCCCN(C)C)[C@@H](CO)[C@@H]2Cn3c(ccc(C4=CCCC4)c3=O)[C@@H]21	/	.	/	/
Cc1ccnc(N/N=C/c2ccccc2)n1	.	/	.	.
O=C1CSCN1c1ccc(Cl)cc1	.	.	184	.
O=C(O)c1cc(N/N=C/c2cccs2)ccc1Cl	.	/	.	.
C[C@H]1CN([C@@H](C)CO)C(=O)Cc2cc(NC(=O)C3CCCCC3)ccc2O[C@H]1CN(C)S(=O)(=O)c1ccccc1	/	.	/	/
O=C(CN1CCCC1)N/N=C/c1c(O)ccc2ccccc12	.	10.0	27.8	.
O=S(=O)(c1ccc(Cl)s1)N1CCN(Cc2ccccc2)CC1	.	/	/	.
O=C(CCN1CCN(c2ccccc2)CC1)N/N=C/c1ccccc1O	.	.	17	.
NC(=O)c1sc2nccc(Nc3ccccc3)c2c1N	.	/	10.5	.
CN(C)C(=O)c1ccc(-c2ccc(C3[C@@H]4CN(C(=O)Cc5ccccc5)C[C@H]3N4)cc2)cc1 (stereo partly drawn)	/	.	/	/
COc1ccccc1NC1=C(NC(C)=O)C(=O)c2ccccc2C1=O	/	8.2	.	/
Cc1cc(C)c2nc(Cl)c(CN(Cc3ccco3)C(=O)Nc3ccccc3C)cc2c1	.	11	.	.
C(=C\c1nc(-c2ccncc2)no1)/c1ccccc1	.	.	.	.
C[C@@H]1CN([C@H](C)CO)C(=O)c2cc(NS(=O)(=O)c3ccccc3)ccc2O[C@@H]1CN(C)C(=O)Nc1ccc2c(c1)OCO2	/	.	/	/
COc1ccc2c3c([nH]c2c1)[C@@H](CO)N(C(=O)C1CCC1)CC31CCN(C(=O)c2ccccn2)CC1	/	.	/	/
Oc1[nH]c2ccccc2c1N=NC(=S)N1CCOCC1	.	/	11	.
CCc1n[nH]c(=S)n1/N=C/c1ccc(-c2ccc(Br)cc2)o1	.	.	22	.
O=C(N/N=C/c1cc(Br)cc(Br)c1O)c1cccc(N2CCCC2=O)c1	.	.	9.6	.
CC(=O)Nc1ccc(NC(=O)COc2cccc3c2OC(C)(C)C3)cc1	.	11	.	.
SMILES	697 NFkB inh	F508del corr	HIF activator	Jurkat NFkB inh
CCn1c(SC(C)C(=O)NCC2CCCO2)nc2ccccc21 (stereo not drawn)	.	15	/	.
O=C(C[C@H]1CC[C@@H](NC(=O)c2ccncc2)[C@H](CO)O1)Nc1ccc(-c2ccccc2)cc1	/	.	/	/
O=C(N[C@@H]1C[C@@H]2O[C@@H](CO)CC[C@@H]2O[C@@H]1CCc1ccc(C#Cc2ccccc2)cc1)c1ccccn1	/	.	/	/
Cc1cc(NC(=O)C2CC(c3cccc(Br)c3)=NO2)no1 (stereo not drawn)	.	.	.	.
Cc1cc(C)c2c(N)c(C(=O)Nc3ccccc3F)sc2n1	.	.	30	.
COc1cc(C(=O)Oc2ccccc2/C=N/NC(=O)c2ccc(Cl)cc2)cc(OC)c1OC	.	/	71	.
